# Test results reported in article PMC7862700, “An all-to-all approach to the identification of sequence-specific readers for epigenetic DNA modifications on cytosine”.
# Tests used:
# Experiment in all cases: DAPPL (digital affinity profiling via proximity ligation, sequencing); 10 mM Tris-HCl pH 7.5, 50 mM NaCl, 1 mM DTT, 4% glycerol, room temperature, 30 min; GST-TFs on glutathione beads, 16-mer random dsDNA library, 0.1% formaldehyde crosslink after washing; high values mean tight binding
# Details in all cases: protein: recombinant; tags: N-terminal GST; dsDNA, one strand shown
# ELK4 = biological target: T1, ELK4 (Homo sapiens, UniProt P28324-2 1-405)
# T1 sequence: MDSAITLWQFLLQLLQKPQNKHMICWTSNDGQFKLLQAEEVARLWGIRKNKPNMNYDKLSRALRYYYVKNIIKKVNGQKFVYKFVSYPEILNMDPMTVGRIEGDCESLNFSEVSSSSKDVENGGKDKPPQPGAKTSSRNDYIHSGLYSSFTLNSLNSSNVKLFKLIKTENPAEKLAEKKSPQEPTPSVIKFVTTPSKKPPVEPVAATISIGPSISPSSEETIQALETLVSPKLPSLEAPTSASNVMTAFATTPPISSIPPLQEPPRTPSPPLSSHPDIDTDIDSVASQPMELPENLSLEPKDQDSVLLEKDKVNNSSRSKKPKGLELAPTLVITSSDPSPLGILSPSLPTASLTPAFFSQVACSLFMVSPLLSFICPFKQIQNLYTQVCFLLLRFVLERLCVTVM
# Procedure, shortened: (§1)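 Pools were built from human transcription factors expressed in yeast as GST fusions, captured on glutathione beads and DNA-barcoded, along with a tag-only sample. Incubation with 200 nmole of a 16-mer random double-stranded DNA library lasted 30 min at room temperature in Tris/NaCl/DTT/glycerol buffer, and was followed by washing, 0.1% formaldehyde crosslinking, proximity ligation, PCR amplification and Illumina NextSeq500 sequencing. Binding signal is the quotient of each hexamer's read frequency for a factor and its frequency for the tag-only sample.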
# ELF3 = biological target: T2, ELF3 (Homo sapiens, UniProt P78545 1-371)
# T2 sequence: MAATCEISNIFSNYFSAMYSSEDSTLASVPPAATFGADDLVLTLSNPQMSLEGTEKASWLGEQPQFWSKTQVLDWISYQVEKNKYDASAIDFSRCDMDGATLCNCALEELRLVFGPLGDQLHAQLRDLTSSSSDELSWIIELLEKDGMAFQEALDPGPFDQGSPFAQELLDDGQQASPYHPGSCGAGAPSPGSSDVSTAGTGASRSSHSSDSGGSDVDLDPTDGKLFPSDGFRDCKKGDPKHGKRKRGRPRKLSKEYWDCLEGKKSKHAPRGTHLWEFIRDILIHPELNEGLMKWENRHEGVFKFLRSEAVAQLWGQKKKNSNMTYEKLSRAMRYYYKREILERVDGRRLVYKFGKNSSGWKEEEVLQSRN
# Procedure, shortened: as §1
# ETV1 = ETV1 (Homo sapiens, UniProt P50549 1-477)
# Procedure, shortened: as §1
# ERF = biological target: T3, ERF (Homo sapiens, UniProt P50548 1-548)
# T3 sequence: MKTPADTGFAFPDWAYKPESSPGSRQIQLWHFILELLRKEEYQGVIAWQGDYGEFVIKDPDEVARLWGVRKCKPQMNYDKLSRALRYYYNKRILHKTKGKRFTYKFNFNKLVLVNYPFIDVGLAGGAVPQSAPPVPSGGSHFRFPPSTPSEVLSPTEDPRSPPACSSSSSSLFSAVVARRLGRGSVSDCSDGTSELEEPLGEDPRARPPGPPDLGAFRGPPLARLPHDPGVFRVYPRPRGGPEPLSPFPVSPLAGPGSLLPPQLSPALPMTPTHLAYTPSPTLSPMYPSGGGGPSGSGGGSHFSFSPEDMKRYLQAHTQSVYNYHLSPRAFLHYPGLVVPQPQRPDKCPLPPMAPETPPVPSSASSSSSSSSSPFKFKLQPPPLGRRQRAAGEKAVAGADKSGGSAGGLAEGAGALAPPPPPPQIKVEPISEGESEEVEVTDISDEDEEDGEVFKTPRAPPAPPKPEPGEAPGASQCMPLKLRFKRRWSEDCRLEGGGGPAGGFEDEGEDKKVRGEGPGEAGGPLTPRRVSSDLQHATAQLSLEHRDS
# Procedure, shortened: as §1
# ETV3L = biological target: T4, ETV3L (Homo sapiens, UniProt Q6ZN32 1-361)
# T4 sequence: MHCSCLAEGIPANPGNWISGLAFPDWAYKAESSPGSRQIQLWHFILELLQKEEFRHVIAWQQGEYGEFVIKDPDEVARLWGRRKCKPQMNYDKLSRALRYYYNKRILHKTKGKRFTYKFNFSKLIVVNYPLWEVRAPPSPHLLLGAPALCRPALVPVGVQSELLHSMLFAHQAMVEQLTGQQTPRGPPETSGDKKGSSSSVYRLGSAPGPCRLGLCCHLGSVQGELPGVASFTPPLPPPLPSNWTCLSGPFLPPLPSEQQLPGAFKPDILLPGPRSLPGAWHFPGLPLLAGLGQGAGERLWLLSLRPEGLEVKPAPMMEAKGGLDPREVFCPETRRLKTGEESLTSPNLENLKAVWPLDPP
# Procedure, shortened: as §1
# ETS2 = biological target: T5, ETS2 (Homo sapiens, UniProt P15036 1-469)
# T5 sequence: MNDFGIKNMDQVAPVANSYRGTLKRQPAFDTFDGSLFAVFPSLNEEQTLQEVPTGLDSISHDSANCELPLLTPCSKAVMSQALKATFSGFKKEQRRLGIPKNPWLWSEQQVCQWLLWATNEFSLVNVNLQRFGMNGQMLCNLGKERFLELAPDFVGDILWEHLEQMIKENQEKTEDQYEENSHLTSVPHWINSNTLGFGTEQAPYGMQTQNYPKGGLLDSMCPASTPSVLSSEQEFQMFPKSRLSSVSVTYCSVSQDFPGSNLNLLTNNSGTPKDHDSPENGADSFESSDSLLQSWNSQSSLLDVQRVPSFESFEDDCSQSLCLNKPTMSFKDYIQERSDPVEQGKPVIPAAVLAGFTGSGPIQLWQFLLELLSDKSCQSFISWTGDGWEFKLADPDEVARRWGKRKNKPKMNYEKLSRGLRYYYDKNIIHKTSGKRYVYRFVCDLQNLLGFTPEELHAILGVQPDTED
# Procedure, shortened: as §1
# SPDEF = biological target: T6, SPDEF (Homo sapiens, UniProt O95238 1-335)
# T6 sequence: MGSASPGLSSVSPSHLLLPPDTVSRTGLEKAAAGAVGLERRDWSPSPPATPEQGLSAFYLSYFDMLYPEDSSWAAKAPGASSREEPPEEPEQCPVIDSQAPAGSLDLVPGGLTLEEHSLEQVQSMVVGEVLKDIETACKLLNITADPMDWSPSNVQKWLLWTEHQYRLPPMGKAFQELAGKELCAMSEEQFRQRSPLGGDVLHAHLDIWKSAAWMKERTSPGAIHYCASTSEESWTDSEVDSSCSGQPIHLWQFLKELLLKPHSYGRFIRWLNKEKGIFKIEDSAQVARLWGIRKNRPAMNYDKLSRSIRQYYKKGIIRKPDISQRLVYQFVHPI
# Procedure, shortened: as §1
# ETV7 = biological target: T7, ETV7 (Homo sapiens, UniProt Q9Y603 1-341)
# T7 sequence: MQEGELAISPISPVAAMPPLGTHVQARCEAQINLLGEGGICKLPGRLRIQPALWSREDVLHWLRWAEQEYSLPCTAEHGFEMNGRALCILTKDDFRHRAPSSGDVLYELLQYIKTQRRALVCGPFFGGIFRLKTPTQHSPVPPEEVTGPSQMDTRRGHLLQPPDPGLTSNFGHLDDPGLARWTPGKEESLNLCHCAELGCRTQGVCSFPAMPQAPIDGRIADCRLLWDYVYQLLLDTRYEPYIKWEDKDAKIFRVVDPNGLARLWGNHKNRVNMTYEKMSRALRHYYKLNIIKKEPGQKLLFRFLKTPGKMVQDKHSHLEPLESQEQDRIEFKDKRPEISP
# Procedure, shortened: as §1
# ETV3 = biological target: T8, ETV3 (Homo sapiens, UniProt P41162-2 1-143)
# T8 sequence: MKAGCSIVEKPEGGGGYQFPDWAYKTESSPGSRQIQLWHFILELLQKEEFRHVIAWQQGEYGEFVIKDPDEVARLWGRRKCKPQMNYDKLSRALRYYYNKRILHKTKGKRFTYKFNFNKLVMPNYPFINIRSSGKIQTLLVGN
# Procedure, shortened: as §1
# ETV6 = ETV6 (Homo sapiens, UniProt P41212 1-452)
# Procedure, shortened: as §1
# ETV6, sequence (P41212 whole entry): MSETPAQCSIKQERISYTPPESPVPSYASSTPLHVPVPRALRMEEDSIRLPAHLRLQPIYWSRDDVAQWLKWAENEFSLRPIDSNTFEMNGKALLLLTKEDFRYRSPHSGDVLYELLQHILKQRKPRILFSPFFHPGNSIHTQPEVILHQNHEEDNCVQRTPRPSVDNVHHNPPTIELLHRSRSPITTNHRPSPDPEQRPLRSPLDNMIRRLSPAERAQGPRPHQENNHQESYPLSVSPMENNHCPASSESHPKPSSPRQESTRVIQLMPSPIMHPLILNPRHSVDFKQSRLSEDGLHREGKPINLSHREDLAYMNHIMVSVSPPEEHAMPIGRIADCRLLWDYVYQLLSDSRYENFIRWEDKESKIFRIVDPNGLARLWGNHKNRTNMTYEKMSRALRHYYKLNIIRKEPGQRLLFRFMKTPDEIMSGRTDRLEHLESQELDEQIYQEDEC
# ETV1, sequence (P50549 whole entry): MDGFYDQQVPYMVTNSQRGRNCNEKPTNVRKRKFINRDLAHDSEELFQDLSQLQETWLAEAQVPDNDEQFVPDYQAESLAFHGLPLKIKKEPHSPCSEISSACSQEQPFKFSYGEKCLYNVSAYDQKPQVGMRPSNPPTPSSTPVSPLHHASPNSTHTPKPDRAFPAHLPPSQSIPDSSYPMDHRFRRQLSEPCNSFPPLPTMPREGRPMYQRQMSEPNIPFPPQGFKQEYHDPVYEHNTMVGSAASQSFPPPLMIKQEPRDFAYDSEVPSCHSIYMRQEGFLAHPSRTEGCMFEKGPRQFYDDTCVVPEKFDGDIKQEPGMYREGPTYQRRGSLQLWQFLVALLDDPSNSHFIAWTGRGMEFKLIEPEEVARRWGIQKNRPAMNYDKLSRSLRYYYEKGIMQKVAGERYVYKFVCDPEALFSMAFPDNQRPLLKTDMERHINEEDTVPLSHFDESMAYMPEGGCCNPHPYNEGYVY
sequence,measurement,setting,value
ATAATG,binding signal,ELK4,"1.16 fold enrichment (6-mer frequency, TF over GST control)"
same,binding signal,ELF3,"1.03 fold enrichment (6-mer frequency, TF over GST control)"
same,binding signal,ETV1,"1.16 fold enrichment (6-mer frequency, TF over GST control)"
same,binding signal,ERF,"1.09 fold enrichment (6-mer frequency, TF over GST control)"
same,binding signal,ETV3L,"1.2 fold enrichment (6-mer frequency, TF over GST control)"
same,binding signal,ETS2,"1.14 fold enrichment (6-mer frequency, TF over GST control)"
same,binding signal,SPDEF,"1.06 fold enrichment (6-mer frequency, TF over GST control)"
same,binding signal,ETV7,"1.01 fold enrichment (6-mer frequency, TF over GST control)"
same,binding signal,ETV3,"1.09 fold enrichment (6-mer frequency, TF over GST control)"
same,binding signal,ETV6,"1.09 fold enrichment (6-mer frequency, TF over GST control)"
